Results as given in PubChem BioAssay (Tox21).
Records with an inconclusive call do not appear. A number with no mark means an inactive call. The source made the active and inactive calls. Calls follow the shape of the dose curve; as a rule, active = well fitted cell-killing curve with a large enough effect in the repeat runs; inconclusive = weak or mixed curves; inactive = flat fitted curve, though single readings scatter.

Experiment: qHTS RealTime-Glo MT Cell Viability Assay in HepG2 cells - 16 hour (AID 1224885); also: nearly all actives have a fitted effect of over 50% in size
Conditions: RealTime-Glo luminescence; series mostly up to 76.8 µM; activity change, negative = cytotoxic: at the top concentration
Excerpt: U.S. Tox21 Program National Center for Advancing Translational Sciences [NCATS] NIH Chemical Genomics Center [NCGC] U.S. Environmental Protection Agency [EPA] National Institutes of Environmental Health Sciences [NIEHS] National Toxicology Program [NTP] U.S. Food and Drug Administration [FDA] Tox21 Assay Overview: Measure of cell viability is critical in the cell-base assay. Analysis of cell viability is necessary for the characterization of cell responses to cytotoxic drugs and environmental stress. A RealTime-Glo MT Cell Viability Assay to monitor cell viability in real time of continues cell culture during 40 hours of compound treatment was used to screen Tox21 10K library compounds in HepG2 cells. The RealTime-Glo MT Cell Viability Assay is a nonlytic, homogeneous, bioluminescent method to measure cell viability in real time using a simple, plate-based method. The assay involves adding NanoLuc luciferase and a cell-permeant prosubstrate to cells in culture. Viable cells reduce the proprietary prosubstrate to generate a substrate for NanoLuc luciferase. This substrate diffuses from cells into the surrounding culture medium, where it is rapidly used by the NanoLuc Enzyme to produce a luminescent signal. The signal correlates with the number of viable cells, making the assay well suited for cytotoxicity studies.
Tox21 Assay Protocol Summary: The mixture of HepG2 cell suspension and reagents were dispensed at 600cells/6 ul/well in 1536-well tissue culture treated black solid bottom plates using a Multidrop dispenser. After the assay plates were incubated at a 37 C/5% CO2 incubator for 5 hours, 23 nL of compounds dissolved in DMSO, positive and negative controls was transferred to the assay plate by a pintool work station. The plates were incubated at 37 C for 40 hours. The luminescence intensity were measured at 0h, 8h, 16h, 24h, 32h and 40h time points using ViewLux plate reader during compound treatment.
% is scaled to controls: 0 for no effect and ±100 for the full control effect.

Row | Structure (SMILES) | Potency | activity change, negative = cytotoxic
1 | CCCCC/C=C\C/C=C\CCCCCCCC(=O)O | inactive | 
2 | COCCOc1cc2cc(C(=O)NC3CCN(C(C)C)CC3)n(CC(=O)Nc3ccc(Cl)cn3)c2cn1 |  | 0.587%
3 | C#C[C@]1(OC(C)=O)CC[C@H]2[C@@H]3CCC4=C[C@@H](OC(C)=O)CC[C@@H]4[C@H]3CC[C@@]21C |  | -14.1% [at 35.3 µM]
4 | OC1CCC(C2CCCCC2)CC1 (stereo not given) |  | -16.2%
5 | CC(=O)CC(=O)Nc1ccc(S(=O)(=O)O)cc1 |  | -0.941%
6 | CCCC(=O)OCCc1ccccc1 |  | -1.14%
7 | O=C(/C=C/c1ccc(O)c(O)c1)O[C@@H](C(=O)O)[C@@H](OC(=O)/C=C/c1ccc(O)c(O)c1)C(=O)O |  | -0.559%
8 | Cc1ccc(C(=O)O)cc1 |  | 1.19%
9 | CC1=CCC(=C(C)C)CC1 |  | -2.51%
10 | Clc1nnc(Cl)c2ccccc12 |  | -15.3%
11 | CC(CCc1ccccc1)NCC(O)c1ccc(O)c(C(N)=O)c1 (stereo not given) |  | -0.63%
12 | Cc1ccc(O)c(O)c1 |  | -12.3%
13 | O=C(O)[C@H](O)[C@@H](O)[C@H](O[C@@H]1O[C@H](CO)[C@H](O)[C@H](O)[C@H]1O)[C@H](O)CO |  | 2.39% [at 35.3 µM]
14 | CC1=Nc2ccccc2C1(C)C |  | 1.7%
15 | C=CC(=O)OCCOC(=O)C=C |  | -7.19%
16 | c1ccc(C(O[C@@H]2CCCN(CCc3ccc4c(c3)OCO4)C2)c2ccccc2)cc1 |  | -14.5%
17 | CCN(CCN)c1cccc(C)c1 | inactive | 
18 | O=S(=O)(O)c1ccccc1/C=C/c1ccc(-c2ccc(/C=C/c3ccccc3S(=O)(=O)O)cc2)cc1 |  | -0.322%
19 | c1ccc(SSc2ccccc2)cc1 |  | 2.12%
20 | CCC(COC(=O)CCS)(COC(=O)CCS)COC(=O)CCS |  | -3.93%

Row | Structure (SMILES) | Potency | activity change, negative = cytotoxic
21 | CCCCOC(=O)CC |  | 0.328%
22 | OC1CCCc2ccccc21 (stereo not given) |  | 0.163%
23 | OC/C=C/CO |  | -0.135%
24 | CCC(=O)OC(=O)CC |  | 0.431%
25 | S=C([S-])NCCNC(=S)[S-].S=C([S-])NCCNC(=S)[S-].[Mn+2].[Zn+2] |  | -20.2% [at 35.3 µM]
26 | Cc1cc(=O)oc2cc(O)cc(O)c12 |  | -5.98%
27 | C=Cc1cccc(C)c1 | inactive | 
28 | O=c1c(O)c(-c2ccc(O)cc2O)oc2cc(O)cc(O)c12 |  | 0.974%
29 | Cc1nc2n(c(=O)c1CCN1CCC(c3noc4cc(F)ccc34)CC1)CCCC2 |  | -7.52% [at 35.3 µM]
30 | Cc1c(C)c2c(c(C)c1OC(=O)c1cccnc1)CC[C@@](C)(CCC[C@H](C)CCC[C@H](C)CCCC(C)C)O2 |  | 0.0361% [at 35.3 µM]
31 | CCc1cccc(CC)c1NC(=O)CN(CC(=O)O)CC(=O)O |  | 0.174% [at 35.3 µM]
32 | CCCCC(CC)COC(=O)CCCCC(=O)OCc1ccccc1 (stereo not given) |  | -6.06%
33 | CCCCCCCCCCCC(=O)OCC(C)OC(=O)CCCCC(=O)O (stereo not given) |  | 4.12% [at 35.3 µM]
34 | CC(C(=O)O)c1ccc2c(c1)[nH]c1ccc(Cl)cc12 (stereo not given) |  | 6.29% [at 35.3 µM]
35 | Oc1c(I)cc(Cl)c2cccnc12 |  | -4% [at 35.3 µM]
36 | COc1c(C)c2c(c(O)c1C/C=C(\C)CCC(=O)OCCN1CCOCC1)C(=O)OC2 |  | 5.71% [at 35.3 µM]
37 | CC1(C)CC(O)CC(C)(C)N1 |  | -0.844%
38 | CCCCCCCCCCC[C@@H](C[C@@H]1OC(=O)[C@H]1CCCCCC)OC(=O)[C@H](CC(C)C)NC=O |  | -14% [at 35.3 µM]
39 | S=c1nccc[nH]1 |  | -1.08%
40 | O=C(/C=C/c1ccccc1)OC/C=C/c1ccccc1 |  | -14.7%
